Experimental data: PubChem BioAssay (Tox21)
Records with an inconclusive call do not appear. Entries that show only a call come without a potency. Calls of active or inactive are those of the source. Calls follow the shape of the full dose curve.

test: qHTS assay to identify small molecule agonists of the endoplasmic reticulum stress response signaling pathway - cell viability counter screen (AID 1159517); conditions: ESRE-bla HeLa viability, CellTiter-Glo luminescence, 5 h; series mostly up to 61 µM; also: nearly all actives have a fitted effect of over 50% in size
From the text: U.S. Tox21 Program National Center for Advancing Translational Sciences [NCATS] NIH Chemical Genomics Center [NCGC] U.S. Environmental Protection Agency [EPA] National Institutes of Environmental Health Sciences [NIEHS] National Toxicology Program [NTP] U.S. Food and Drug Administration [FDA] Tox21 Assay Overview: Endoplasmic Reticulum (ER) plays an important role in cellular signaling, protein folding/maturation, stress response, lipid biosynthesis, calcium storage and release etc. Under stress conditions, proteins in ER misfold or unfold, and leading to the expression of ER stress responsive genes. ER stress has been associated with a variety of pathophysiological conditions such as cancer, inflammation, neurodegenerative diseases, diabetes, ischemic heart disease etc. To identify the compounds that induce ER stress response, an ER stress reporter cell line, CellSensor ESRE-bla HeLa (Life Technologies, Carlsbad, CA) containing a beta-lactamase reporter gene under control of the Endoplasmic reticulum Stress Response Element (ESRE) was used to screen Tox21 10K compound library. The cytotoxicity of the Tox21 compound library against the ESRE-bla HeLa cell line was tested in parallel by measuring cell viability using the CellTiter-Glo assay in the same wells.
Tox21 Assay Protocol Summary: ESRE-bla HeLa cells were dispensed at 1,500 cells/6 uL of assay medium per well into black wall/clear-bottom 1536-well plates using a Multidrop Combi (ThermoFisher Scientific, Waltham, MA) dispenser. After the assay plates were incubated at 37 C and 5% CO2 for an overnight, 23 nL of compounds dissolved in DMSO, positive controls or DMSO only was transferred to the assay plate by a Pintool station (Kalypsys, San Diego, CA). The assay plates were incubated at 37 C and 5% CO2 for 5 hr. One uL of LiveBLAzer B/G FRET substrate (Life Technologies) was added using a FRD (Flying Reagent Dispenser, Aurora Discovery, San Diego, CA) and the plates were incubated at room temperature for 2 hr. Fluorescence intensity (405 nm excitation, 460 nm and 530 nm emissions) was measured using an Envision plate reader (PerkinElmer, Shelton, CT). For cytotoxicity, 4 ul/well of CellTiter-Glo reagent was added into the assay plates using an FRD. After 30 min incubation at room temperature, the luminescence intensity was measured using a ViewLux plate reader (PerkinElmer).
Potency is read from the fitted curve at half-maximal effect.

SMILES | Potency
CSc1ccc2c(c1)C(N1CCN(C)CC1)Cc1ccccc1S2 (stereo not given) | 19 µM (active)
O=[N+]([O-])c1cc([N+](=O)[O-])c2ccc(S(=O)(=O)O)cc2c1O | inactive
c1cc(C(c2ccc(OCC3CO3)cc2)c2ccc(OCC3CO3)cc2)ccc1OCC1CO1 (stereo not given) | inactive
CCC(C)(C)C1CCCCC1OC(C)=O (stereo not given) | inactive
CC(C)(C)c1ccc(C(=O)CCCN2CCC(OC(c3ccccc3)c3ccccc3)CC2)cc1 | 23.9 µM (active)
CCc1cc(SCc2sc(-c3ccc(C(F)(F)F)cc3)nc2CN2CCN(c3ccc(OC)cc3)CC2)ccc1OCC(=O)O | 54.9 µM (active)
CCCCCCCCOC(=O)c1ccc(O)cc1 | 54.9 µM (active)
CCCC(c1cc(C(C)(C)C)c(O)cc1C)c1cc(C(C)(C)C)c(O)cc1C | 22.1 µM (active)
C1CCCC1 | inactive
N#CC1(c2ccc(F)cc2)CCC(=O)CC1 | inactive
CCOC(=O)/C=C(C)/C=C/C=C(C)/C=C/c1c(C)cc(OC)c(C)c1C | inactive
CC1=C(/C=C/C(C)=C/C=C/C(C)=C/C=O)C(C)(C)CCC1 | 38.7 µM (active)
N=C1C=CC(=C(c2ccc(N)cc2)c2ccc(N)cc2)C=C1 | inactive
O=C1Cc2cc(CCN3CCN(c4nsc5ccccc45)CC3)c(Cl)cc2N1 | inactive
Cn1cc(C(=O)[C@@H]2CCc3nc[nH]c3C2)c2ccccc21 | inactive
Nc1nc2ccccc2n1Cc1ccc(F)cc1 | inactive
O=C(Oc1ccccc1)c1ccccc1C(=O)Oc1ccccc1 | inactive
CCCCN1C(=O)[C@@H]([C@H](O)C2CCCCC2)NC(=O)C12CCN(Cc1ccc(Oc3ccc(C(=O)O)cc3)cc1)CC2 | inactive
CC(=O)S[C@@H]1CC2=CC(=O)CC[C@]2(C)[C@H]2CC[C@@]3(C)[C@@H](CC[C@@]34CCC(=O)O4)[C@H]12 | inactive
O=[N+]([O-])c1ccccc1Nc1ccccc1 | inactive

SMILES | Potency
CCCCCCCCCCCCc1ccc(O)cc1 | 21.9 µM (active)
CCCCCCCCCCCCCCCC[N+](C)(C)CCN(Cc1ccc(OC)cc1)c1ncccn1 | 21.3 µM (active)
CCC(N)(CO)CO | inactive
CC[C@H]1O[C@]2(CC[C@@H]1C)C[C@@H]1C[C@@H](C/C=C(\C)C[C@@H](C)/C=C/C=C3\CO[C@@H]4[C@H](O)C(C)=C[C@@H](C(=O)O1)[C@]34O)O2 | 24.3 µM (active)
CC[C@H](c1ccc(O)cc1)[C@@H](CC)c1ccc(O)cc1 | inactive
CCOc1nc2cccc(C(=O)OC(C)OC(=O)OC3CCCCC3)c2n1Cc1ccc(-c2ccccc2-c2nn[nH]n2)cc1 (stereo not given) | 21.9 µM (active)
CCCCCCOC(=O)c1ccc(O)cc1 | 49 µM (active)
CCCCCOC(=O)CCCC | inactive
O=C(c1ccc(F)cc1)C1CCN(CCn2c(=O)[nH]c3ccccc3c2=O)CC1 | inactive
COc1cc(-c2ccc(N=C=O)c(OC)c2)ccc1N=C=O | inactive
O=c1c(-c2ccccc2)c1-c1ccccc1 | inactive
Cc1ccc2oc(CN(Cc3ccccc3)C(=O)Nc3c(F)cc(F)cc3F)c(-c3ccc(Cl)cc3)c2c1 | inactive
[Cl][Bi]([Cl])([c]1ccccc1)([c]1ccccc1)[c]1ccccc1 | 38.7 µM (active)
O=C(Nc1cccc([N+](=O)[O-])c1)c1cc2ccccc2cc1O | inactive
[Cl][Au]([Cl])[Cl] | inactive
CCc1oc2ccccc2c1C(=O)c1cc(Br)c(O)c(Br)c1 | inactive
O=C(OCC(COC(=O)c1ccccc1)(COC(=O)c1ccccc1)COC(=O)c1ccccc1)c1ccccc1 | inactive
CC1=NC(C)OC1C (stereo not given) | inactive
Cc1cc(O)c(Cl)c(C)c1Cl | 54.9 µM (active)
CCCC1O[C@@H]2C[C@H]3[C@@H]4CCC5=CC(=O)C=C[C@]5(C)[C@H]4[C@@H](O)C[C@]3(C)[C@]2(C(=O)CO)O1 (stereo not given in full) | inactive
